Assay outcomes from PubChem.
SMARCA2 act = activators of SMARCA2 function; activation, % at 9.1 µM; MG213 cells, MMTV-luciferase reporter, dexamethasone, overnight; 1% of 370,000 active; in the data active = activation above about 7.8%
hcDAF-12 act = H. contortus DAF-12 activation, primary screen. AID 652067. HEK293 hcDAF-12 lit1-tk-luc reporter, luminescence; 0% DMSO, 100% Δ7-dafachronic acid. 1.4% of 370,000 active. activation, % at 6.8 µM;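 active = activation above the mean of all tested compounds plus 3 SD, cut at about 5.5% in these data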
hgDAF12 agonist = hgDAF-12 agonism, primary luciferase screen; HEK293 GAL4-hgDAF12 UAS-luciferase reporter, agonist luminescence; normalized to butyrate control; 1.8% of 370,000 active; activation, % at 6.8 µM;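 active = activation above a cutoff set at the mean of all screened compounds plus 3 SD, cut at about 10% in these data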
ssDAF12 agonist = activates DAF-12 receptor from parasite S. stercoralis; HEK293 ssDAF-12/GRIP1 lit1-tk-luc reporter, luminescence; % of 3 µM dafachronic acid response; activation, % at 6.8 µM; 1% of 370,000 active; AID 652126;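 active = activation above the mean over all tested compounds plus 3 SD, cut at about 0.9% in these data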
DAX1 inh-1 = blocks DAX1 repression of SF-1 activated StAR promoter | HEK293T StAR-luciferase reporter, SF-1/DAX-1 repression relief | inhibition, % at 6.8 µM | 1.1% of 370,000 active | AID 652010;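 active = inhibition above the mean over all tested compounds plus 3 SD, cut at about 3.6% in these data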;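 also: higher inhibition means more luminescence from relief of DAX-1 repression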
DAX1 inh-2 = NR0B1 (DAX1) inhibition. 0.99% of 340,000 active. inhibition, % at 6.75 µM. HEK293 Gal4-DAX1 luciferase reporter, luminescence. P51843;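 active = inhibition above the mean over all tested compounds plus 3 SD, cut at about 4.2% in these data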;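 also: inhibition shows as a rise in luminescence from relieved DAX1 repression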
Target sequence (P51843 207-470 limits assumed): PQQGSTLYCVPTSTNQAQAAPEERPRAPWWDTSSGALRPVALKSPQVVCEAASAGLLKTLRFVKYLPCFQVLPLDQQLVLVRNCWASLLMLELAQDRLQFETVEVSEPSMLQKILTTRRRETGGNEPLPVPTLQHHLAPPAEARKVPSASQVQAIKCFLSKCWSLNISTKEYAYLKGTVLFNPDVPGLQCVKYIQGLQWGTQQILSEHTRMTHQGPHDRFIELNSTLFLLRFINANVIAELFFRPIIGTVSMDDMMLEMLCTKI
DAX1 inh confirm = confirmation of human DAX1 (NR0B1) inhibitors; shares compounds with DAX1 inh-1; HEK293T StAR-promoter luciferase reporter, SF-1/DAX-1 repression; inhibition, % at 6.8 µM; 87% of 2,400 active; AID 652134;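 active = inhibition above the average of every tested compound plus 3 SD, cut at about 3.8% in these data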;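 also: active compounds raise luminescence by relieving repression of the StAR reporter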
SF1 AF2mut Luc = counter-screen for DAX1 inhibitors: nonselective inhibitors with SF-1 AF2 mutant | shares compounds with DAX1 inh-1 | HEK293 StAR-luciferase, luminescence | inhibition, % at 6.8 µM | 78% of 2,400 active;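 active = inhibition above the mean of all tested compounds plus 3 SD, cut at about 3% in these data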
SMARCA2 conf = SMARCA2 activation, confirmation screen | shares compounds with SMARCA2 act | MG213 cells, MMTV-luciferase with dexamethasone, luminescence, overnight; MG213 cells expressing E1A, Rb sequestered; DMSO wells 0%, reference activator 100% | activation, % at 9.1 µM | 30% of 3,500 active | AID 652260;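 active = activation above its plate's cutoff, the mean activation of tested wells plus 3 SD, cut at about 7.9% in these data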
GAL4-VP16 Luc = counter-screen for SMARCA2 activators: GAL4-VP16 luciferase reporter activation | shares compounds with SMARCA2 act | HEK293 GAL4-VP16 pG5luc reporter, luciferase luminescence; scaled: DMSO wells 0%, SAHA wells 100% | activation, % at 9.1 µM | 41% of 3,500 active | AID 686939;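 active = activation above the solvent-only control well mean plus 3 SD, averaged across control plates, cut at about 5.2% in these data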
LXRb hcDAF ctr = activates human LXR-beta, counter-screen for hcDAF-12 agonists. shares compounds with hcDAF-12 act. HEK293 Gal4-LXR tk-luc reporter, luminescence, 24 h; normalized: DMSO 0%, positive control 100%. activation, % at 6.8 µM. 3,400 tested, under 10 active;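 active = mean percent activation of the reporter above a cutoff set as the average over tested compounds plus their standard deviation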
Target sequence (P55055 whole entry, looked up, the tested form may be a part): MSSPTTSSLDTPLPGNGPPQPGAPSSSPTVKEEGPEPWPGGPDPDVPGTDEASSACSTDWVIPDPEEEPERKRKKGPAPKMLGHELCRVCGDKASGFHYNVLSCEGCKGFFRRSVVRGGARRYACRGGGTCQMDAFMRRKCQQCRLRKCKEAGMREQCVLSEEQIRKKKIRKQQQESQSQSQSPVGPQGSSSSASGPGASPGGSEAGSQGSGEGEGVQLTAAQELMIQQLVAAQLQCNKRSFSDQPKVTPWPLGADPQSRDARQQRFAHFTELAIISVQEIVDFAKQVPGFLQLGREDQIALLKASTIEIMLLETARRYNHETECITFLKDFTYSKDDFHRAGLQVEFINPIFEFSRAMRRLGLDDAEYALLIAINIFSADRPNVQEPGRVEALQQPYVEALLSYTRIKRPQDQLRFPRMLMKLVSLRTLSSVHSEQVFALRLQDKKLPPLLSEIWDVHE
hcDAF12 ag = confirmation of H. contortus DAF-12 agonists. activation, % at 6.8 µM. 61% of 3,400 active. AID 743032. shares compounds with hcDAF-12 act. HEK293 hcDAF-12 lit1-tk-luc reporter, luminescence; % of Δ7-dafachronic acid response;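 active = mean activation across triplicate tests above the threshold derived from the earlier primary screen, cut at about 5.5% in these data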
hgDAF12 ag = hgDAF-12 agonism, confirmation assay | activation, % at 6.8 µM | AID 743050 | HEK293 GAL4-hgDAF12 luciferase reporter, agonist mode; percent of butyrate response | 80% of 3,300 active | shares compounds with hgDAF12 agonist;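 active = mean activation over triplicate wells above the hit cutoff derived from the earlier primary screen, cut at about 11% in these data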
LXRb DAF12 ctr = LXR-beta agonism as DAF-12 counter-screen | shares compounds with hgDAF12 agonist | HEK293 Gal4-LXR luciferase reporter, 24 h | activation, % at 6.8 µM | 3,300 tested, under 10 active;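 active = mean activation of the triplicate above a set limit carried over from the primary screen, none filed active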
A number is an active result. This is a sample that favours compounds with a hit; in the whole collection about 4.8% have one here.

For c1ccc2oc(-c3csc(NCC4CCCO4)n3)cc2c1 (centres undefined) the results were SMARCA2 act inactive, hcDAF-12 act inactive, hgDAF12 agonist 15, ssDAF12 agonist 1.1, DAX1 inh-1 10, DAX1 inh-2 inactive, DAX1 inh confirm 12, SF1 AF2mut Luc 7.0, hgDAF12 ag 15 and LXRb DAF12 ctr inactive.
Screening Cc1cc(C)n2c(Nc3ccc4c(c3)OCCO4)c(-c3ccc(C)o3)nc2n1 returned SMARCA2 act inactive, hcDAF-12 act 6.9, hgDAF12 agonist 13, ssDAF12 agonist inactive, DAX1 inh-1 5.7, DAX1 inh-2 inactive, DAX1 inh confirm inactive, SF1 AF2mut Luc inactive, LXRb hcDAF ctr inactive, hcDAF12 ag inactive, hgDAF12 ag inactive and LXRb DAF12 ctr inactive.
For COC(=O)C1=C(C)N(C2CCCCC2)C(=O)/C1=C\c1cccs1 the results were SMARCA2 act inactive, hcDAF-12 act inactive, hgDAF12 agonist inactive, ssDAF12 agonist inactive and DAX1 inh-1 inactive.
`O=c1c2ccccc2nnn1CSc1ccccc1F` gave SMARCA2 act 11, hcDAF-12 act 5.9, hgDAF12 agonist 14, ssDAF12 agonist inactive, DAX1 inh-1 6.5, DAX1 inh-2 inactive, DAX1 inh confirm 11, SF1 AF2mut Luc 5.3, SMARCA2 conf inactive, GAL4-VP16 Luc 13, hgDAF12 ag 15 and LXRb DAF12 ctr inactive.
Screening Fc1ccccc1CSc1ncnc2c1ncn2C1CCCCO1 (centres undefined) returned SMARCA2 act inactive, hcDAF-12 act inactive, hgDAF12 agonist 14, ssDAF12 agonist inactive, DAX1 inh-1 6.1, DAX1 inh-2 inactive, DAX1 inh confirm 8.6, SF1 AF2mut Luc 5.0, hgDAF12 ag 13 and LXRb DAF12 ctr inactive.
O=C(COc1cccc(Cl)c1Cl)Nc1ccc2c(c1)CCC2 was read as SMARCA2 act inactive, hcDAF-12 act inactive, hgDAF12 agonist inactive, ssDAF12 agonist inactive, DAX1 inh-1 inactive and DAX1 inh-2 inactive.
Cc1cc(C)cc(N(CC(=O)NC2CCCC2)C(=O)CNC(=O)c2cccs2)c1 was read as SMARCA2 act inactive, hcDAF-12 act inactive, hgDAF12 agonist inactive, ssDAF12 agonist inactive, DAX1 inh-1 inactive and DAX1 inh-2 inactive.
`Fc1ccccc1-c1n[nH]c(=S)n1N=Cc1ccc(OCc2ccccc2)cc1` gave SMARCA2 act inactive, hcDAF-12 act inactive, hgDAF12 agonist inactive, ssDAF12 agonist inactive and DAX1 inh-1 inactive.
`Cn1cccc1C(=O)C(=O)Nc1ccc(F)c(F)c1` gave SMARCA2 act inactive, hcDAF-12 act inactive, hgDAF12 agonist 15, ssDAF12 agonist 1.8, DAX1 inh-1 4.9, DAX1 inh-2 inactive, DAX1 inh confirm 9.1, SF1 AF2mut Luc 7.7, hgDAF12 ag 16 and LXRb DAF12 ctr inactive.
`CCCC(=O)Nc1ccc(-c2nc3cc(C)c(C)cc3o2)cc1` gave SMARCA2 act inactive, hcDAF-12 act inactive, hgDAF12 agonist 13.3, ssDAF12 agonist 1.6, DAX1 inh-1 5.5, DAX1 inh-2 inactive, DAX1 inh confirm 14.4, SF1 AF2mut Luc 8.7, hgDAF12 ag 16.4 and LXRb DAF12 ctr inactive.
Screening O=C(NCCc1ccccn1)c1ccc(OC(F)F)cc1 returned SMARCA2 act inactive, hcDAF-12 act inactive, hgDAF12 agonist 16, ssDAF12 agonist inactive, DAX1 inh-1 5.4, DAX1 inh-2 inactive, DAX1 inh confirm 9.3, SF1 AF2mut Luc 3.8, hgDAF12 ag 15 and LXRb DAF12 ctr inactive.
C[C@@H]1COC(=O)CCC/C=C\C[C@@H](CC(=O)N(CCO)Cc2ccccc2)C(=O)N1 was read as SMARCA2 act inactive, hcDAF-12 act inactive, hgDAF12 agonist inactive, ssDAF12 agonist inactive, DAX1 inh-1 inactive and DAX1 inh-2 inactive.
`CC(NC(=O)C1CCN(CCOc2ccc(Cl)cc2)CC1)c1cccc2ccccc12` (centres undefined) gave SMARCA2 act inactive, hcDAF-12 act inactive, hgDAF12 agonist inactive, ssDAF12 agonist inactive and DAX1 inh-1 inactive.
Screening OC(c1ccc(F)cc1)c1nc(/C=C/c2ccccc2)cs1 (centres undefined) returned SMARCA2 act inactive, hcDAF-12 act inactive, hgDAF12 agonist inactive, ssDAF12 agonist inactive and DAX1 inh-1 inactive.
Screening Cc1ccc(C)c(S(=O)(=O)N2CCCOC2CNC(=O)C(=O)NC2CCCC2)c1 (centres undefined) returned SMARCA2 act inactive, hcDAF-12 act inactive, hgDAF12 agonist inactive, ssDAF12 agonist inactive, DAX1 inh-1 inactive and DAX1 inh-2 inactive.
`COCCCNc1ccn2nc(-c3ccc(Cl)cc3)cc2n1` gave SMARCA2 act inactive, hcDAF-12 act 8.0, hgDAF12 agonist 14, ssDAF12 agonist inactive, DAX1 inh-1 7.3, DAX1 inh confirm 10, SF1 AF2mut Luc 7.3, LXRb hcDAF ctr inactive, hcDAF12 ag 6.5, hgDAF12 ag 21 and LXRb DAF12 ctr inactive.
Screening CCOc1ccccc1-c1ccc2nccn2c1 returned SMARCA2 act inactive, hcDAF-12 act inactive, hgDAF12 agonist inactive, ssDAF12 agonist inactive and DAX1 inh-1 inactive.
